KKLEB cytotox: CF airway cell cytotoxicity counter-screen; KKLEB CF airway cells viability, ATPlite luminescence, overnight; active compounds read low; cells stimulated with P. aeruginosa culture filtrate; activity change (cytotoxicity), % at 5 µM; 360,000 tested, 0.36% active; AID 602141;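 active = corrected activity change at or below -50% at 5 µM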
Peg3 promoter: reduces Peg3 promoter-driven luciferase expression in HeLa; HeLa PEG-Prom luciferase reporter, luminescence, overnight; inhibition, % at 20 µM; 360,000 tested, 1.7% active;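 active = inhibition of at least 50% at 20 µM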
CF NFkB inh: cystic fibrosis NF-kB activation inhibition; 360,000 tested, 0.86% active; inhibition, % at 5 µM; AID 588850; KKLEB NF-kB-GFP reporter, PAF-induced, GFP fluorescence overnight;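 active = at least 50% inhibition at 5 µM, scaled per plate between neutral and stimulator controls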;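 also: PAF is a Pseudomonas aeruginosa culture filtrate used as stimulus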
Shn3 3UTR inh: Schnurri-3 reporter inhibition in Clone20 osteoblasts. Clone20 osteoblast Shn3 3'UTR firefly luciferase, 24 h. 360,000 tested, 0.52% active. AID 588674. inhibition, % at 12.5 µM;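 active = mean inhibition of at least 75% with every replicate also reaching 75%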
HIF-2a inh: HIF-2a inhibition; 786-0 RCC cells HIF-2a reporter, luciferase luminescence, overnight; 360,000 tested, 0.72% active; inhibition, % at 18.8 µM;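 active = inhibition of the luminescence signal of 40% or more relative to plate controls, in a single-dose primary screen at 18.75 µM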
MITF TRPM1 inh: reduces MITF-dependent TRPM1 promoter luciferase signal; SK-MEL-5 TRPM1 promoter luciferase, 24 h; inhibition, % at 12.5 µM; 330,000 tested, 0.83% active; AID 488899;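 active = mean inhibition across replicates of 60% or more, whatever share of single replicates reaches that level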
Hits are given with their value; n = inactive; u = inconclusive; x = no result given. This is a sample that favours compounds with a hit; in the whole collection about 2.7% have one here.

SMILES | KKLEB cytotox | Peg3 promoter | CF NFkB inh | Shn3 3UTR inh | HIF-2a inh | MITF TRPM1 inh
Cc1ncc(CO)c(CNc2ccc(Oc3ccccc3)cc2)c1O | n | n | n | n | n | n
C=CCNC(=S)N/N=C/c1cn(-c2ccccc2)nc1-c1ccc(OC)cc1 | -53 | n | 53 | n | n | n
COc1cc(/C=N/NC(=S)Nc2cccc(C(=O)O)c2)ccc1O | n | n | n | n | 43 | n
COc1ccc(NC(=O)CCOc2ccccc2C)cc1S(=O)(=O)N1CCCCC1 | n | n | n | n | n | n
Cc1ccc(NC(=O)CN(C)C(=O)CNC(=O)c2sc3ccccc3c2Cl)cc1 | n | n | n | n | n | n
CCOc1ccc(Cl)cc1-c1cc(C(=O)Nc2ccc(C(C)C)cc2)[nH]n1 | n | n | n | n | n | x
CC(=O)c1ccc(S(=O)(=O)NC2CC(=O)N(c3ccc(C)c(C)c3)C2)cc1 (configuration not stated) | n | n | n | n | n | n
COc1ccc(CSC(=N)N)cc1[N+](=O)[O-] | n | n | n | n | n | n
Cc1ccc(CS/C(Nc2ccccc2C)=C(\C#N)C(=O)NCc2ccco2)c(C)c1 | n | 51 | n | n | n | n
O=S1(=O)CCOC[C@H](CC2CCCCC2)N1Cc1ccccc1Br | n | n | n | n | n | n
O=C(NCCc1c[nH]c2ccccc12)OCCCCOC(=O)NCCc1c[nH]c2ccccc12 | n | n | n | n | n | n
O=C1C2C3C=CC(C3)C2C(=O)N1c1ccc(Cc2ccncc2)cc1 (configuration not stated) | n | n | n | n | n | n
CC[N+]1=C(C)C(C)(C)c2cc(C)ccc21 | n | n | n | 89.4 | n | n
Cc1nc(SCC(=O)NCc2ccco2)c2c(C)c(C)sc2n1 | n | n | n | n | n | n
O=C(CN1CCN(S(=O)(=O)c2ccc(Br)cc2)CC1)N/N=C/c1ccc(Cl)c([N+](=O)[O-])c1 | n | 93 | n | n | n | n
Oc1ccc(C[C@@H]2CNCCN2CCCCC2CCCCC2)cc1 | n | 94 | n | n | n | n
Cc1cc(C(=O)N2CCC2(C)C(=O)NS(=O)(=O)c2cccc(Cl)c2)nn1C (configuration not stated) | n | n | n | n | n | x
CCOc1ccc(N(CC(=O)NC2CCCC2)S(=O)(=O)c2c(C)[nH]c(=O)[nH]c2=O)cc1 | n | 72.3 | n | n | n | n
O=C(CN1C(=O)c2ccccc2S1(=O)=O)NCCc1ccc(F)cc1 | n | n | n | n | n | n
CC(NCc1ccc(-c2ccccc2)cc1)C(O)c1ccccc1 (configuration not stated) | n | 74 | n | n | n | n
CCOc1ccc2nc(NC3=NC(c4ccc(OC)cc4)CC(=O)N3)nc(C)c2c1 (configuration not stated) | n | 62 | n | n | n | u
CCOC(=O)N/N=C\c1ccc([N+](=O)[O-])s1 | n | n | n | n | n | n
COc1ccc(OC)c(CCNC(=O)c2ccc3c(c2)N(Cc2ccccc2)CCS3)c1 | n | n | n | n | n | n
O=C(CCl)c1cc2c3c(c1)CC(=O)N3CCC2 | n | 81 | n | n | n | n
O=C(N/N=C/c1cc(Br)ccc1O)c1ccncc1 | n | n | n | n | n | 76.4
SMILES | KKLEB cytotox | Peg3 promoter | CF NFkB inh | Shn3 3UTR inh | HIF-2a inh | MITF TRPM1 inh
COC(=O)c1ccccc1NC(=O)Nc1ccc(C(=O)N2CCCC2)cc1 | n | 58.1 | n | n | n | n
COc1ccccc1N(C)S(=O)(=O)c1ccc(C(=O)Nc2nccs2)cc1 | -50 | n | n | n | n | n
CCOC(=O)/C(C#N)=C/c1cccc(C)c1 | n | 72.6 | n | n | n | n
CCN(C(=O)Cn1cc(C(F)(F)F)ccc1=O)C1CCS(=O)(=O)C1 (configuration not stated) | n | n | n | n | n | x
O=C(NC(c1ccc(-c2ccccc2)cc1)c1cnccn1)C1CCN(CCCOc2ccccc2)CC1 (configuration not stated) | n | 103 | n | n | n | x
CC(C)C[C@H]1CN(CCCC[C@@H]2CNC(=O)C(=O)N2Cc2ccccc2)C(=O)C(=O)N1CC1CCCCC1 | x | x | x | x | n | x
CN(C)CCNC(=O)c1ccc(Sc2ccc(Br)cc2)c([N+](=O)[O-])c1 | n | 93.9 | n | n | n | n
CCc1cccc(OCC(=O)Nc2cc(S(=O)(=O)N3CCOCC3)ccc2N2CCCC2)c1 | n | n | n | n | n | n
CCCCN1C(=O)C(=O)N(CC(=O)N2CCc3ccccc32)C1=O | n | n | n | n | n | n
O=C(Nc1ccc2c(c1)N(S(=O)(=O)c1cccs1)CCC2)c1c(F)cccc1Cl | n | n | n | n | n | n
Cc1ccc(CNC(=O)c2oc3ccc(S(=O)(=O)N4CCC5(CC4)OCCO5)cc3c2C)cc1 | n | 51.1 | n | n | n | n
CN(c1ccccc1)c1ccc(/C=C(/CCC(=O)O)c2nc3ccccc3s2)cc1[N+](=O)[O-] | n | 57.0 | n | n | n | n
Cc1cc(C)cc(NC(=S)N2CCC(C(=O)c3ccc(F)cc3)CC2)c1 | n | n | n | n | n | n
O=C1C=C(N(CCO)Cc2ccccc2)c2ccccc2C1=O | n | n | 68.1 | n | n | 106.5
Cc1ccc(C2=NS(=O)(=O)N(C)C(C(=O)N3CCOCC3)=C2)cc1 | n | n | n | n | n | n
COC(=O)c1ccc2nc(NC(=O)C(C)(C)C)sc2c1 | -50.2 | n | n | n | n | n
Cc1ccc(C(=O)OCC(=O)NCc2ccco2)cc1 | n | n | n | n | n | n
Cc1nc(SCC(=O)N2CCN(c3ccccc3)CC2)c2oc3ccccc3c2n1 | n | 56 | n | n | n | n
N#Cc1ccc(Nc2nc(-c3ccccc3)c(C(=O)c3ccccc3)s2)cc1 | n | 61.0 | n | n | n | x
Nc1nc2cc(S(=O)(=O)N3CCOCC3)ccc2o1 | n | n | n | n | n | n
O=c1cc(-c2ccccc2Cl)oc2c(NS(=O)(=O)c3cccs3)ccc(O)c12 | n | n | 52.1 | n | n | n
O=C(N/N=C/c1ccc(O)c(O)c1)c1cccc(S(=O)(=O)N2CCCCC2)c1 | n | n | n | n | n | n
Cc1ccc(-n2c(Cl)c(Cl)nc(Cl)c2=O)cc1 | -94 | 103 | 88 | 96 | 94 | 95
CCN(CC)S(=O)(=O)c1ccc(OC(C)C)c(NC(=O)c2c3c(nc4ccccc24)CCN(Cc2ccccc2)C3)c1 | n | 54.6 | n | n | n | n
CC(C)CNC(=O)COC(=O)c1c2c(nc3ccccc13)/C(=C\c1cccs1)CC2 | n | n | n | n | n | n
